This passage reports optomotor response results from the supplement of paper PMC9023506.

Counter-ions that a name gives are not always drawn.

The test has as its system Danio rerio larvae (5 dpf). Kind of test: optomotor response to fast red moving lines, difference vs DMSO (percentage points (treated minus DMSO)); higher = more of the behaviour than the DMSO vehicle control. The note with it: 10 µM; exposure time: 3 h pre-incubation + 3 h imaging. The protocol: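 5-dpf wild-type zebrafish larvae were imaged in 96-well plates. They were treated with 190 Tocris FDA-approved drugs at 10 µM (1 µl/ml DMSO) for 3 h before and 3 h during imaging at 28.5 °C, 48 larvae per drug. Automated image analysis gave % time moving and optomotor responses. Values are drug group mean minus DMSO vehicle mean (n=844), in percentage points, for 10 behaviours.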
`CC(C)C(=O)OCC(=O)[C@@]12O[C@H](C3CCCCC3)O[C@@H]1C[C@H]1[C@@H]3CCC4=CC(=O)C=C[C@]4(C)[C@H]3[C@@H](O)C[C@@]12C` [Ciclesonide]: the optomotor response is -3.93.

In the case of `CCCN(CCC)S(=O)(=O)c1ccc(C(=O)O)cc1` [Probenecid], the optomotor response is -11.6.

Take `Cc1ccccc1C(=O)Nc1ccc(C(=O)N2CCCC(O)c3cc(Cl)ccc32)c(C)c1` (stereo not given) [Tolvaptan]: the optomotor response turned out to be 2.23.

In the case of `CCOc1nc2cccc(C(=O)O)c2n1Cc1ccc(-c2ccccc2-c2nnn[nH]2)cc1` [Candesartan], the optomotor response is 1.2.

With `Nc1cc(N2CCCCC2)nc(N)[n+]1[O-]` [Minoxidil], the optomotor response is 2.09.

For `CN(C)CCc1c[nH]c2ccc(Cn3cncn3)cc12` [Rizatriptan benzoate], the optomotor response was found to be 5.

For `CC(C)N(CCCCOCC(=O)NS(C)(=O)=O)c1cnc(-c2ccccc2)c(-c2ccccc2)n1` [Selexipag], the optomotor response is -6.49.

`COc1cc([C@@H]2c3cc4c(cc3[C@@H](O[C@@H]3O[C@@H]5CO[C@@H](C)O[C@H]5[C@H](O)[C@H]3O)[C@H]3COC(=O)[C@H]23)OCO4)cc(OC)c1O` [Etoposide]: the optomotor response was -4.84.

With `COc1cc(N)c(Cl)cc1C(=O)NC1CCN(CCCOc2ccc(F)cc2)CC1OC` (stereo not given) [Cisapride], the optomotor response was found to be 9.11.

Take `CS(=O)(=O)CCNCc1ccc(-c2ccc3ncnc(Nc4ccc(OCc5cccc(F)c5)c(Cl)c4)c3c2)o1` [Lapatinib]: the optomotor response was -0.638.

For `CCCCCCCN(CC)CCCC(O)c1ccc(NS(C)(=O)=O)cc1` (stereo not given) [Ibutilide hemifumarate], the optomotor response stood at 3.06.

For the compound `CC(C)(C(=O)O)c1ccc(C(O)CCCN2CCC(C(O)(c3ccccc3)c3ccccc3)CC2)cc1` (stereo not given) [Fexofenadine hydrochloride], the optomotor response was -0.251.

For the compound `CC1(C)O[C@@H]2[C@@H](CO[C@@]3(COS(N)(=O)=O)OC(C)(C)O[C@@H]23)O1` [Topiramate], the optomotor response is -10.6.

For the compound `COCCCOc1cc(C[C@@H](C[C@H](N)[C@@H](O)C[C@H](C(=O)NCC(C)(C)C(N)=O)C(C)C)C(C)C)ccc1OC` [Aliskiren hemifumarate], the optomotor response amounted to 2.22.

For `O=C(Nc1c(Cl)cncc1Cl)c1ccc(OC(F)F)c(OCC2CC2)c1` [Roflumilast], the optomotor response was -10.8.

For the compound `COc1c(C)c2c(c(O)c1C/C=C(\C)CCC(=O)O)C(=O)OC2` [Mycophenolic acid], the optomotor response was 10.7.

`CC(C)CN(C[C@@H](O)[C@H](Cc1ccccc1)NC(=O)O[C@H]1CO[C@H]2OCC[C@H]21)S(=O)(=O)c1ccc(N)cc1` [Darunavir]: the optomotor response worked out at 1.68.

`CN1CC(=O)N2[C@H](c3ccc4c(c3)OCO4)c3[nH]c4ccccc4c3C[C@@H]2C1=O` [Tadalafil]: the optomotor response was -10.2.

For the compound `OCCN(CCO)c1nc(N2CCCCC2)c2nc(N(CCO)CCO)nc(N3CCCCC3)c2n1` [Dipyridamole], the optomotor response stood at 7.3.

As for `Nc1cccc2c1CN(C1CCC(=O)NC1=O)C2=O` (stereo not given) [Lenalidomide], the optomotor response was -0.414.

With `COc1ccccc1Oc1c(NS(=O)(=O)c2ccc(C(C)(C)C)cc2)nc(-c2ncccn2)nc1OCCO` [Bosentan], the optomotor response was found to be 0.298.

On to `CCc1ccc(CCOc2ccc(CC3SC(=O)NC3=O)cc2)nc1` (stereo not given) [Pioglitazone hydrochloride], for which the optomotor response was -6.55.

For the compound `Nc1ncn([C@@H]2O[C@H](CO)[C@@H](O)[C@H]2O)c(=O)n1` [5-Azacytidine], the optomotor response was found to be 1.5.

Turning to `COc1ccccc1OCCNCC(O)COc1cccc2[nH]c3ccccc3c12` (stereo not given) [Carvedilol], the optomotor response is -10.6.

For `NC(=O)c1ncn([C@@H]2O[C@H](CO)[C@@H](O)[C@H]2O)n1` [Ribavirin], the optomotor response was 0.429.

On to `O=C(O[C@@H]1C[C@@H]2C[C@H]3C[C@H](C1)N2CC3=O)c1c[nH]c2ccccc12` [Dolasetron mesylate], for which the optomotor response is -6.96.

Regarding `CC(C)(C#N)c1cc(Cn2cncn2)cc(C(C)(C)C#N)c1` [Anastrozole], the optomotor response is -1.59.

Take `CN1CC[C@@H](NC(=O)Nc2ccc(C#N)cc2)C[C@@H]1c1nc2ccccc2[nH]1`: the optomotor response is -0.171.

`CCOC(=O)c1ncn2c1CN(C)C(=O)c1cc(F)ccc1-2` [Flumazenil]: the optomotor response came to 9.89.

Consider `N#Cc1ccc(C(c2ccc(C#N)cc2)n2cncn2)cc1` [Letrozole], for which the optomotor response is 4.75.

For `COc1cc2nccc(Oc3ccc(NC(=O)C4(C(=O)Nc5ccc(F)cc5)CC4)cc3)c2cc1OC`, the optomotor response was -16.9.

As for `O=c1n(CCCN2CCN(c3cccc(Cl)c3)CC2)nc2ccccn12` [Trazodone hydrochloride], the optomotor response is 5.34.

On to `Cc1c(-c2ccc(O)cc2)n(Cc2ccc(OCCN3CCCCCC3)cc2)c2ccc(O)cc12` [Bazedoxifene acetate], for which the optomotor response came to 0.818.

In the case of `COc1cc(Nc2c(C#N)cnc3cc(OCCCN4CCN(C)CC4)c(OC)cc23)c(Cl)cc1Cl` [Bosutinib], the optomotor response amounted to 1.89.

In the case of `CCCCCCCCc1ccc(CCC(N)(CO)CO)cc1`, the optomotor response was determined as 10.4.

As for `Cc1ccc(NC(=O)c2ccc(CN3CCN(C)CC3)cc2)cc1Nc1nccc(-c2cccnc2)n1` [Imatinib mesylate], the optomotor response worked out at 1.11.

Regarding `C[C@]12CCC(=O)C=C1CC[C@@H]1[C@@H]2[C@@H](O)C[C@@]2(C)[C@H]1CC[C@]2(O)C(=O)CO` [Hydrocortisone], the optomotor response is -1.8.

For `O=C1CCc2ccc(OCCCCN3CCN(c4cccc(Cl)c4Cl)CC3)cc2N1` [Aripiprazole], the optomotor response is 7.59.

On to `CC(C)(C)NC(=O)[C@@H]1C[C@@H]2CCCC[C@@H]2CN1C[C@@H](O)[C@H](Cc1ccccc1)NC(=O)[C@H](CC(N)=O)NC(=O)c1ccc2ccccc2n1` [Saquinavir mesylate], for which the optomotor response is -8.88.

Take `CC(C)Nc1cccnc1N1CCN(C(=O)c2cc3cc(NS(C)(=O)=O)ccc3[nH]2)CC1` [Delavirdine mesylate]: the optomotor response was -17.
